Source: PubChem BioAssay AID1259325 (C. David Weaver Laboratory, Vanderbilt University, 2017)
Among all 63,000 compounds or so, about 30 (0.05%) were called active. The rule behind the calls is not given here. Only a sample is shown.

Molecular target: G protein-activated inward rectifier potassium channel 2 (Homo sapiens) (UniProt P48051)
Assay: activators of human GIRK2 potassium channels (AID 1259325)
Details: HEK293-GIRK2 thallium flux, Thallos fluorescence, MPD

Sequence of G protein-activated inward rectifier potassium channel 2 (Homo sapiens) (P48051 whole entry, looked up): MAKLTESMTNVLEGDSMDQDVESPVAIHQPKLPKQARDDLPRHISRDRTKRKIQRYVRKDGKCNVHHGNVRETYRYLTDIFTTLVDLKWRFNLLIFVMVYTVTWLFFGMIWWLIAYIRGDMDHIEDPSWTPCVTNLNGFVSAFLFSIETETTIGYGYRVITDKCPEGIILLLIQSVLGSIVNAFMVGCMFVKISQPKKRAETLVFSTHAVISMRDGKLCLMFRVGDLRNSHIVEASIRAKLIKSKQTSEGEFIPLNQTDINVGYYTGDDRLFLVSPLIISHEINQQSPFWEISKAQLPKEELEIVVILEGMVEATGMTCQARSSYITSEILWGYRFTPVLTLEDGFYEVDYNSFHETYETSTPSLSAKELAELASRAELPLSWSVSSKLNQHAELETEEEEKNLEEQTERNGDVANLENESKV

outcome, inactive:
Cc1nc(-c2ccc(N3CCN(C(=O)NCc4ccc(F)cc4)CC3)nc2)no1
O=C(Cc1ccc(F)cc1)N1CC(c2nc(-c3cccnc3)no2)C1
CCc1cc(=O)n(CCNC(=O)COc2ccc(F)cc2F)cn1
COc1ccc(S(=O)(=O)Nc2ccc3c(c2)N(C(=O)c2ccccc2)CCC3)cc1F
NC(=O)c1ccccc1OCC#CCNC(=O)c1ccc(=O)[nH]c1
COC(=O)c1ccc2c(=O)n(-c3cc(OC)cc(OC)c3)c(N3CCSCC3)nc2c1
Cc1cc(C(=O)Nc2nc(C(=O)N3CCN(c4cc(Cl)ccc4C)CC3)co2)no1
Cc1nc(-c2cccc(NC(=O)c3coc(NC(=O)c4cnccn4)n3)c2)cs1
COc1ccc(NC(=O)Cn2c(=O)nc(N3CCC(C)CC3)c3ccccc32)cc1Cl
CC(C)c1nnc(C2CCN(Cc3cccnc3)CC2)o1
CN1CCC(n2cnc(-c3ccc(F)cc3)c2-c2ccnc(N)n2)CC1
Cc1ccccc1N1CCN(c2nccn3c(=O)n(CC(=O)Nc4ccc(Cl)cc4)nc23)CC1
Cn1c(=O)c2c(nc(SCCO)n2Cc2ccccc2)n(C)c1=O
O=C(CSc1nnc(Cn2ccc(=O)[nH]c2=O)o1)N1CCC(Cc2ccccc2)CC1
COc1ccc(-c2cc3nn(CC(=O)NCc4ccccc4Cl)c(=O)n3c(C)n2)cc1
COc1cccc(NC(=O)c2cn(CC(O)c3ccccc3)nn2)c1 (configuration not stated)
CN(C)CCn1c2c(c(=S)[nH]c1=O)CCC2
CCOC(=O)CCC(=O)N1CCN(Cc2csc(-c3ccccc3)n2)CC1
Cc1cc(N2CCN(C(=O)NC3CCCC3)CC2)ncn1
COc1ccc(C)cc1N1CCn2c1nc1c2c(=O)n(Cc2cccc(C)c2)c(=O)n1C
Nc1nc(Nc2ccc(F)c(F)c2)ncc1[N+](=O)[O-]
O=C(NCc1cccs1)N1C2CCC1COC2
CN1CCC(CNC(=O)c2cc(Br)ccc2Cl)CC1
COc1ccccc1C(=O)NCCN1CCN(c2ccccc2OC)CC1
CCNC(=O)c1cn(-c2ccc(SCC(=O)Nc3ccc(C)cc3)nn2)cn1
Cn1cnnc1SCCNC(=O)CNC(=O)c1ccc(=O)[nH]c1
CC(C)c1ccccc1NC(=O)Cc1cc(=O)[nH]c(SCc2ccc(F)cc2)n1
O=C(NCc1ccccc1)Nc1nnc(-c2ccco2)o1
NC(=O)c1ccccc1OCC#CCNC(=O)C1CCC1
Cc1cc(C(O)CCNC(=O)Nc2ccccc2)c(C)o1 (configuration not stated)
C#CCSc1nnc(N2CCN(c3ccccc3OC)CC2)s1
O=C(c1ccncc1)N1CCc2cc(S(=O)(=O)N3CCOCC3)ccc21
COc1ccc(NC(=O)C(=O)NCCC2=CCCCC2)cc1Cl
COc1ccc(-n2c(C)c(C)n3c4c(=O)n(CC(C)C)c(=O)n(C)c4nc23)cc1
CCOc1ccccc1C(=O)Nn1cnc2c(cnn2-c2cccc(Cl)c2)c1=O
CCN(CC)C(=O)Oc1ccc2c(=O)c(-c3ccc(Br)cc3)coc2c1
COc1ccccc1N1CCN(CCNC(=O)c2ccc(F)cc2)CC1
CCOC(=O)c1ccc(NC(=O)c2coc(NC(=O)C3CC3)n2)cc1
CCN(CC)c1ccc(-c2noc(CN3CCN(c4cccc(C)c4)CC3)n2)cn1
CCCCCn1c(=O)c2c(nc3n2CC(C)CN3c2ccc(Oc3ccccc3)cc2)n(C)c1=O (configuration not stated)
Cc1cc(C(=O)NCC#CCOc2ccc3c(c2)OCO3)c(C)o1
COc1cc(OC)cc(N(C)S(=O)(=O)c2ccsc2-c2nc(-c3cccc(C)c3)no2)c1
O=C(CSc1nnc(-c2ccc(Cl)cc2)c2ccccc12)N1CCOCC1
Cc1csc(SCC2CCN(S(=O)(=O)c3cccc(C(F)(F)F)c3)CC2)n1
CC(C)(C)OC(=O)COc1ccc2c(c1)O/C(=C\c1cc(Cl)cc3c1OCOC3)C2=O
Cc1nc(SCc2ccccc2)[nH]c(=O)c1CC(=O)Nc1ccc(C(C)C)cc1
Cc1ccc(S(=O)(=O)N(Cc2ccc(Cl)cc2)C(=O)N2CCN(C)CC2)cc1
COc1ccc(C)c2sc(N(CCCn3ccnc3)C(=O)/C=C/c3cccs3)nc12
CCC(C(=O)Nc1cc(F)ccc1F)n1cc(-c2nc(-c3cnccn3)no2)ccc1=O (configuration not stated)
COc1cc(NC(=O)Cn2cnc3c(-c4ccc(Cl)cc4)csc3c2=O)cc(OC)c1
COc1ccccc1OCC#CCNC(=O)c1cnccn1
Cc1cc(C)c2c(c1)c(=O)c1c(n2C)CCN(C(=O)Nc2cc(Cl)ccc2C)C1
COc1ccc(C2(CNC(=O)C3CCN(S(C)(=O)=O)CC3)CCOCC2)cc1
O=C(CSc1cc(C(F)(F)F)c2cc3c(cc2n1)OCO3)NCc1ccco1
O=C(Cc1ccc(NS(=O)(=O)c2c(F)cccc2F)cc1)NCc1cccs1
Cc1nn(-c2ncc(NC(=O)c3cccc4ccccc34)cn2)c(C)c1C
Cc1nc(C)c(-c2nnc(NC(=O)COc3cccc4c3OC(C)(C)C4)o2)s1
COc1ccc(F)cc1S(=O)(=O)N1CCN=C1c1ccccc1
O=C(CSCc1ccccc1)Nc1cnoc1
COc1ccc(Cn2cc(S(=O)(=O)N3CCCCC3)ccc2=O)cc1F
O=C(CC1CCCC1)N(CCc1cccs1)Cc1ccoc1
Cc1cc(SCC(=O)c2ccc3c(c2)OCO3)nc(C(C)C)n1
C=C(C)COc1ccc(-c2nc(N)nc(C(F)(F)F)c2-c2ccccc2OC)c(O)c1
CCOC(=O)C1CCc2sc(NC(=O)C3CCCN(Cc4nc(-c5cccnc5)no4)C3)nc21 (configuration not stated)
CCOC(=O)CN1CCC(c2nnc(-c3ccc(F)cc3)o2)CC1
CCOC(=O)c1cnn2ccc(NC(=O)C(c3ccccc3)c3ccccc3)cc12
O=C1CC(c2nc3ccccc3n2CCOc2ccccc2)CN1c1ccccc1 (configuration not stated)
